About 8,000 (2.5%) of roughly 320,000 compounds were called active. Cut-off read from the data, not from the text of the source: active = activation above about 47%; inactive = the rest. The sample as a whole holds a higher share of actives than the screen did.

The target of this assay is Aryl hydrocarbon receptor (Homo sapiens) (UniProt P35869). The experiment in a line: AHR activators, primary screen, cell-based, luminescence, luciferase reporter, human (AID 2796).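 Note: 0% = vehicle wells and 100% = reference agonist.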 To be noted: AHR-responsive luciferase reporter cells, at 5 µM, stronger effect = higher value. A general note: Reporter assays use an easily measured gene product as a stand-in for the process of interest.
Chain of Aryl hydrocarbon receptor (Homo sapiens) (P35869 whole entry, looked up): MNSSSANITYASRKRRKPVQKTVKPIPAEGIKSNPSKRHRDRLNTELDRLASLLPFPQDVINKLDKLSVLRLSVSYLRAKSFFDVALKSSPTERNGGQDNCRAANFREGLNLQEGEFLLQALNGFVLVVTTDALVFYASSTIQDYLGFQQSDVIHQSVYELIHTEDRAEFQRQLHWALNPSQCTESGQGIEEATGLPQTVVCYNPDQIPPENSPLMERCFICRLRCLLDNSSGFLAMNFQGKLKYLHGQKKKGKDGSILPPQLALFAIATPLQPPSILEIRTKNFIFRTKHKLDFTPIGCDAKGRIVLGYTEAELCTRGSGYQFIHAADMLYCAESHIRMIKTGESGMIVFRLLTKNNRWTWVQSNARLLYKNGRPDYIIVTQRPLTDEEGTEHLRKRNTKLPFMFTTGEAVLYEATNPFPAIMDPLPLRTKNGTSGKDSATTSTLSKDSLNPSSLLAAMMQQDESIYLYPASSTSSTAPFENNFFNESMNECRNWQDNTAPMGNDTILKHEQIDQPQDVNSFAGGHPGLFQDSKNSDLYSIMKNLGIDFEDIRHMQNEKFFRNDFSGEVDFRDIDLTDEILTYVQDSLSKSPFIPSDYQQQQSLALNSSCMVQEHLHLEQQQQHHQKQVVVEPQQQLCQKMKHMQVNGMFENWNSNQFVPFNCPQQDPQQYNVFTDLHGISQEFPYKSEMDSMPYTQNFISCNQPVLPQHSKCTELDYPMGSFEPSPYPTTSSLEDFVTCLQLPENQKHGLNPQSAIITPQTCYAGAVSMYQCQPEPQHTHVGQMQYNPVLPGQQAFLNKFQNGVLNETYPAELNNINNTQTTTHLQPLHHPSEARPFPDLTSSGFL
For the compound `COc1ccc(Cl)cc1C(=O)NNC(=S)NC(=O)/C=C/c1ccco1`, the activation is 4.8% (inactive).
The same measure for `O=C(c1ccc(-c2ccccc2)cc1)C1CCCN(C(=O)c2cncs2)C1` (stereo not given): 37.6% (inactive); for `O=C(c1ccc(F)cc1)N1CCCC(C(=O)N2CCCCC2)C1` (stereo not given): -0.02% (inactive).
In the case of `O=C(OCC(=O)N1CCN(C(=O)c2ccco2)CC1)c1cccc(O)c1`, the activation is 4.27% (inactive).
Take `CN1CCN(c2ccc([N+](=O)[O-])c(Sc3nc4ccccc4[nH]3)c2)CC1`: the activation is 50% (active).
As for `CCOc1cccc(C(=O)Nc2nnc(-c3cccs3)s2)c1`, the figure is 37.1% (inactive).
The same measure for `c1ccc(-c2csc(N3CCc4ccccc4C3)n2)cc1`: 14.7% (inactive); for `O=C(COC(=O)c1ccc([N+](=O)[O-])cc1Cl)NC(=O)c1ccccc1`: 0.29% (inactive); for `CCOC(=O)c1c(C)n(C)c2ccc(OC)c(NS(=O)(=O)CC)c12`: 55.7% (active).
As for `CC(=O)Nc1ccc(S(=O)(=O)NCC2CCC(C(=O)NCCc3ccccc3)CC2)cc1` (stereo not given), the figure is 0.11% (inactive); as for `Cc1noc(C)c1C(=O)Nc1ccccn1`, 4.67% (inactive).
As for `C(=N\Nc1ccc2ccccc2n1)/c1ccc2c(c1)OCO2`, the activation was 101% (active).
With `O=C(NCCCn1ccnc1)c1cc(Br)c(Br)s1`, the activation was 57.3% (active).
As for `CC1CN(C(=O)c2ccc3c(c2)OCO3)OC(c2ccccc2)O1` (stereo not given), the figure is 3.64% (inactive); as for `NC(=O)c1c(Nc2nc3c(F)cccc3s2)sc2c1CCCC2`, 52.5% (active); as for `Nc1cccc(-c2cc(-c3ccccc3)nc(-c3cccc(N)c3)n2)c1`, 27.6% (inactive).
As for `Cc1ccc2c(N)c(C(=O)c3ccccc3)sc2n1`, the activation was 46.1% (inactive).
In the case of `O=C(/C=C/c1ccc(Cl)cc1)NCCCn1ccnc1`, the activation is 7.43% (inactive).
The same measure for `Cc1ccc(NC(=O)COC(=O)CNC(=O)c2ccc(Cl)cc2Cl)cc1S(=O)(=O)N1CCOCC1`: -1.57% (inactive).
Regarding `Cn1ccnc1-c1nnn(-c2ccc(F)cc2)n1`, the activation is -1.09% (inactive).
As for `CC1CN(c2nc(-c3ccccc3)nnc2-c2ccccc2)CC(C)O1` (stereo not given), the figure is 10.3% (inactive); as for `CCNC(=O)c1cccc(NC(=O)C2CC(=O)N(CCc3ccccc3)C2)c1` (stereo not given), 2.07% (inactive).
In the case of `CN(Cc1cccc2ncccc12)C(=O)CC1C(=O)NCCN1Cc1ccc(F)cc1` (stereo not given), the activation is -0.17% (inactive).
In the case of `CC(C)[C@H](NC(=O)N1c2ccccc2NC(=O)[C@@H]1C(C)C)C(=O)N[C@H](C(=O)O)c1ccccc1`, the activation was 0.48% (inactive).
The same measure for `CCCCNC(=O)N1CCCC(N(C)CCc2ccc(OC)c(OC)c2)C1` (stereo not given): -0.75% (inactive); for `CC(C)(C)n1nc(Cc2cccc3ccccc23)c(C#N)c1N`: 51.2% (active).
Turning to `Cc1cc(Br)ccc1NC(=O)CN(C)C(=O)CN1C(=O)NC2(CCCC2)C1=O`, the activation was 1.62% (inactive).
The same measure for `Cc1ccc(N2C(=O)C(NC(=O)c3c(F)cccc3F)(C(F)(F)F)C3=C2CC(C)(C)CC3=O)cc1` (stereo not given): 2.49% (inactive); for `O=[N+]([O-])c1ccc2oc(-c3cccc(O)c3)nc2c1`: 78% (active); for `Cc1cc(/C=C2/NC(=O)NC2=O)c(C)n1-c1cccnc1`: 26.3% (inactive).
As for `COc1ccc(Nc2oc(-c3ccccc3Cl)nc2C#N)cc1`, the figure is -7.03% (inactive); as for `Cc1nc(-c2ccc(Cl)cc2)sc1C(=O)NN`, 10.3% (inactive).
For `Nc1c(C(=O)NCc2ccccc2)sc2nc3c(cc12)C(=O)CCC3`, the activation was 2.82% (inactive).
The same measure for `N#CC1=C(N)Oc2c(ccc3cccnc23)C1c1ccncc1` (stereo not given): -0.63% (inactive).
As for `O=C(Nc1ccc(C2CC2(Cl)Cl)cc1)c1cccc([N+](=O)[O-])c1` (stereo not given), the activation is 96.3% (active).
Consider `COc1ccc([N+](=O)[O-])cc1-c1nc2ccccc2nc1-c1ccccc1`, for which the activation was 3.27% (inactive).
The same measure for `Cc1cc(O)ccc1NC1=CC(=O)CC(C)(C)C1`: 15.2% (inactive); for `COc1cc(CNCc2ccc3c(c2)OCO3)c([N+](=O)[O-])cc1OC`: 111% (active); for `COc1ccc(N2CCN(C(=O)Cn3cnc4sc(C)c(S(=O)(=O)N5CCOCC5)c4c3=O)CC2)cc1`: -4.91% (inactive).
On to `C[C@H]1CN([C@@H](C)CO)C(=O)Cc2cc(NC(=O)Cc3ccccc3)ccc2O[C@H]1CN(C)S(=O)(=O)c1cccs1`, for which the activation was -0.6% (inactive).
As for `N#Cc1ccccc1NC(=O)c1cccc(COc2ccc(Cl)cc2Cl)c1`, the figure is -4.79% (inactive); as for `CCn1c2ccccc2c2cc(NC(=O)COC(=O)c3ccccc3Br)ccc21`, 62.5% (active); as for `O=S(=O)(Nc1ncccn1)c1ccc(NS(=O)(=O)c2cccc(Cl)c2Cl)cc1`, 0.76% (inactive).
As to `Cc1cccc(NC(=O)N(Cc2cc3cc(C)cc(C)c3[nH]c2=O)CC2COCCO2)c1` (stereo not given), the activation was 59.6% (active).
The same measure for `COCCN1C2=C(COC(C)(C)C2)C(=S)NC1c1ccccc1` (stereo not given): 0.78% (inactive); for `Cc1cccc(NC(=O)Nc2ccc3c(c2)OCO3)n1`: 180% (active); for `CN1CCN(S(=O)(=O)c2cccc(C(=O)Nc3sccc3C#N)c2)CC1`: 3.96% (inactive).
As for `CCCC(=O)Nc1ccc(C(=O)NCCCn2ccnc2)cc1`, the figure is 0.23% (inactive).
As for `CC(=O)Nc1ccc(NC(=O)CCN2C(=O)C3CC=CCC3C2=O)cc1` (stereo not given), the figure is -0.48% (inactive); as for `Cc1ccc(C(=O)NCC(=O)OCc2nnc(-c3ccccc3)o2)cc1`, 1.68% (inactive).
On to `CO/N=C/c1ccc(N2CCN(C(=O)c3cccc(Cl)c3)CC2)c([N+](=O)[O-])c1`, for which the activation is -0.18% (inactive).
As for `COc1cccc(CN(C)CC2CCCN(CCc3ccc(Cl)cc3)C2)c1OC` (stereo not given), the figure is -2.92% (inactive); as for `O=C(NCc1cccnc1)C(=O)Nc1nc(-c2ccccc2)cs1`, 8.85% (inactive); as for `CC(C)NC(=S)Nc1cccc2cnccc12`, 15% (inactive).
The same measure for `CCC(C)Sc1nc(C)nc2c1c(=O)n(C)c(=O)n2C` (stereo not given): 54% (active); for `CSc1ccccc1NC(=O)c1cc(Cl)sc1Cl`: 0.71% (inactive).
As to `O=C(NC1CCCC1)C(c1c(F)cccc1Cl)N(C(=O)c1csnn1)C1CC1` (stereo not given), the activation is 1.3% (inactive).
As for `O=C(CCc1ccccc1)Nc1ncc([N+](=O)[O-])s1`, the figure is 6.21% (inactive); as for `CC(=O)c1ccc(NC(=O)Nc2ccc([N+](=O)[O-])cc2C)cc1`, -4.23% (inactive).
As for `O=C(NCCNc1ccc([N+](=O)[O-])cc1Cl)c1ccccc1F`, the figure is -0.69% (inactive).
As for `O=C(CN1C(=O)NC2(CCCC2)C1=O)Nc1cc(C(F)(F)F)ccc1N1CCOCC1`, the figure is -0.32% (inactive).
In the case of `COc1cccc(-c2ccc3c(c2)S(=O)(=O)c2cccc(C(=O)O)c2C3=O)c1OC`, the activation was -3.31% (inactive).
The same measure for `O=C(NNC(=S)Nc1ccc(Br)cc1Cl)c1ccco1`: 2.47% (inactive); for `O=C(Nc1cccc(NC(=O)c2ccccc2[N+](=O)[O-])c1)c1ccccc1Cl`: 8.43% (inactive).
As for `Cc1ccc(S(=O)(=O)N(C)c2ccc(OCC(=O)OCC(=O)N(CC#N)c3ccccc3)cc2)cc1`, the figure is -1.55% (inactive); as for `CCOc1ccc(C2=CC(c3ccccc3)n3ncnc3N2)cc1` (stereo not given), -3.83% (inactive); as for `CCNC(=O)NC(=O)C(C)OC(=O)C1CCN(S(=O)(=O)c2ccccc2F)CC1` (stereo not given), -0.8% (inactive).
With `Cc1nc(NC(=O)c2cccc(Cl)c2)sc1-c1csc(Nc2cccc(Cl)c2)n1`, the activation is 85.8% (active).
As for `Cn1nc(-c2ccccc2)c(-c2nc(-c3ccc(Cl)cc3)no2)c1Cl`, the figure is -1.35% (inactive); as for `O=C(Nc1ccc(Br)cc1F)C1CC(=O)N(C2CCCCC2)C1` (stereo not given), 0.73% (inactive); as for `CN1CCc2ccccc2C1Cc1ccccc1NC(=O)c1sc2ccccc2c1Cl` (stereo not given), 11.4% (inactive).
With `CCN(CC)C(=O)CC1(c2ccccc2OC)CCOC(C(C)C)C1` (stereo not given), the activation is -3.4% (inactive).
Turning to `COCc1c(C(=O)OCC(=O)Nc2ccc(OC(F)F)cc2)oc2ccccc12`, the activation was -0.02% (inactive).
The same measure for `COc1cccc(NC(=O)NCCN2CCCCC2)c1`: 2.06% (inactive); for `COc1cccc(NC(=O)Nc2nnc(N3CCCCC3C)s2)c1` (stereo not given): 62.3% (active).
As for `O=C(Nc1cccc([N+](=O)[O-])c1)c1ccc2c(c1)OCO2`, the figure is 14.3% (inactive).
As for `CC(=O)Oc1ccccc1C(=O)Nc1ncc([N+](=O)[O-])s1`, the figure is 6.57% (inactive); as for `COCCN(C(=O)CCC(=O)Nc1nccs1)C(C(=O)NC(C)(C)C)c1ccc(Cl)cc1` (stereo not given), 0.14% (inactive).
Regarding `O=C(NC(C(=O)NCCN1CCOCC1)C12CC3CC(CC(C3)C1)C2)C1CCCCC1` (stereo not given), the activation was 2.26% (inactive).
The same measure for `COc1cccc2sc(NNC(=O)c3nc4ccccc4s3)nc12`: 86.3% (active); for `CC(=O)Nc1nc(N(C)C)nc(N(C)C)n1`: -2.86% (inactive).
Regarding `CC(=O)C1=C(O)C(=O)N(c2cccnc2)C1c1ccc([N+](=O)[O-])cc1` (stereo not given), the activation was -2.61% (inactive).
The same measure for `CC(C)[C@H](NC(=O)N1CCn2c1nc1ccccc12)C(=O)NCc1ccc2c(c1)OCO2`: 6.92% (inactive).
The same measure for `CCN(C(=O)COC(=O)c1ccc(COc2ccc3c(C)cc(=O)oc3c2)cc1)C1CCS(=O)(=O)C1` (stereo not given): 1.82% (inactive); for `O=C(C1CCN(C2CCN(Cc3cccc4c3OCO4)CC2)CC1)N1CCOCC1`: 4.05% (inactive).
As for `CCOC(=O)CSc1nc2ccc(C)cc2[nH]1`, the activation is 1.6% (inactive).
For `Cc1nn(-c2ccccc2)c2[nH]c(C(F)(F)F)cc(=O)c12`, the activation was 80.4% (active).
For the compound `CCOC(=O)N1CCN(Cc2nc3ccc([N+](=O)[O-])cc3c(=O)n2-c2cccc(OC)c2)CC1`, the activation was 32.6% (inactive).
As to `Cc1ccccc1N1C(=O)C(Oc2ccc(Cl)cc2)C1CNCC1CCCO1` (stereo not given), the activation is -0.77% (inactive).
The same measure for `Cc1ccnc(N2CCCC(C(=O)NC3CC3)C2)n1` (stereo not given): 1.42% (inactive); for `CC(C)(C)Nc1c(N)c(=O)oc2ccccc12`: -0.9% (inactive).
As for `COC(=O)c1ccc(CNC(=O)c2ccc(S(=O)(=O)N3CCCCCC3)cc2)cc1`, the figure is -0.2% (inactive); as for `Cc1cc(C)c(C#N)c(Nc2cccc(Br)c2)n1`, 19.3% (inactive).
`S=c1nc2ccccc2c2nc(-c3cccnc3)[nH]n12`: the activation was 83.8% (active).
As for `O=C(O)CCCn1cc(NC(=O)COc2cccc(Cl)c2)cn1`, the figure is -1.62% (inactive).

The record behind these values is PubChem BioAssay AID2796 (The Scripps Research Institute Molecular Screening Center, 2010).
